HSF-1 act: increases HSF-1 driven luciferase reporter signal. NIH3T3-HGL HSF-1 luciferase reporter, MG132, 8 h; 100% = twice DMSO control signal. activation, % at 9 µM. actives 1.7% (n = 300,000);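 active = mean replicate activation of at least 50% with a set share of replicates each reaching 50%; inconclusive = only one of those two conditions met; inactive = mean below 50% and too few replicates reaching it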;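 also: 0% = median of the neutral control wells and 100% = twice that signal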
HSF1 inh: HSF1 inhibition; NIH3T3-HGL HSE-luciferase, MG132-induced, luminescence 8 h; active compounds read low; activity change, negative = inhibition, % at 7.5 µM (by protocol); actives 0.77% (n = 300,000); AID 2098;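 active = more than half of replicate wells show activity change below -50%, luminescence cut by over half; inconclusive = some wells, but at most half, below -50%; inactive = no replicate well below -50%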;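 also: luciferase reports HSF-1 transcriptional activity via heat shock element; 0% = median of DMSO wells and -100% = zero luminescence signal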
MITF TRPM1 HTS: increases MITF-driven TRPM1 promoter luciferase signal | SK-MEL-5 TRPM1-promoter luciferase, 24 h; % of positive control, neutral wells = 0 | activation, % at 12.5 µM | actives 0.75% (n = 300,000) | AID 588334;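 active = mean activation of at least 80% with every replicate also reaching 80%; inconclusive = mean reaches 80% but some replicate falls short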;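 also: 0% = neutral control wells and 100% = parthenolide positive control wells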
esBAF inh: SWI/SNF esBAF complex inhibition; mouse ES cells, Bmi1-luciferase knock-in reporter, 24 h; 100% = twice the neutral-well signal; actives 2% (n = 350,000); reporter increase, % at 12.5 µM; AID 602393; in the data active = activation above about 40%; inconclusive = no clear call, values can overlap the other calls;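 also: 0% = median of the plate's neutral control wells and 100% = double that signal; a rise in the Bmi1 reporter signal indicates esBAF inhibition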
Wnt bcat act: Wnt/beta-catenin pathway activation. actives 1.2% (n = 300,000). AID 743398. activation, % at 9.35 µM. Wnt/beta-catenin reporter cell assay, activator, plate reader; in the data active = activation above about 30%, passing the limit was not always enough; inconclusive = no clear call, values can overlap the other calls;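 also: 0% = neutral control wells and 100% = positive control wells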
* marks the source's active call; other numbers are inactive results; ? = inconclusive; nt = no result shown. Most compounds without a hit are left out; they make up all but 3.9% or so of the library.

SMILES	HSF-1 act	HSF1 inh	MITF TRPM1 HTS	esBAF inh	Wnt bcat act
COc1ccccc1-c1nnc(NC(=O)CSc2nncn2C)s1	9	7	9	nt	54*
Cc1cccc2nc(=S)n(C(=O)c3ccco3)n12	5	7	58	75*	nt
O=C(Nc1ccc(-c2cn3c(n2)SCC3)cc1)c1ccc2ccccc2n1	6	1	-13	nt	-2
CCCN1C(=O)C(=O)N(CC(=O)c2cc(C)n(C3CC3)c2C)C1=O	nt	nt	89*	29	26
Nc1ccc(-c2nc3ccc([N+](=O)[O-])cc3[nH]2)cc1	16	18	10	nt	59*
CCc1nnc(NS(=O)(=O)c2ccc(NC(=O)c3cccc(Cl)c3)cc2)s1	-3	-1	109*	-12	-1
NNc1nc(Nc2ccccc2)nc(Nc2ccccc2)n1	-31	-24	-5	27	2
O=C(/C=C/Nc1ccccc1C(F)(F)F)c1ccco1	-9	13	12	93*	16
C[C@@H]1CN([C@@H](C)CO)C(=O)c2cc(NC(=O)Nc3ccc4c(c3)OCO4)ccc2O[C@@H]1CN(C)S(=O)(=O)c1cccs1	nt	nt	nt	9	nt
O=c1[nH]cc(S(=O)(=O)c2ccccc2)[nH]1	-60	-51*	5	-5	2
Cc1nnsc1Sc1ccccn1	-1	5	8	nt	nt
CC(C)NC(=O)Nc1ccc2c(c1)C(=O)N([C@H](C)CO)C[C@H](C)[C@H](CN(C)C(=O)C1CCCCC1)OCCCC[C@@H](C)O2	nt	nt	nt	1	nt
COc1ccc(S(=O)(=O)N(C)C[C@@H]2Oc3ccc(N(C)C)cc3CC(=O)N([C@H](C)CO)C[C@@H]2C)cc1	nt	nt	nt	-4	nt
C[C@@H]1CN([C@@H](C)CO)C(=O)c2cc(C#CC(C)(C)O)cnc2O[C@@H]1CN(C)Cc1ccccn1	nt	nt	nt	3	nt
O=C(O)c1ccn(Cn2cnc3ccccc32)n1	-80	-75*	-12	-32	nt
CCOc1ccc(C2=Nc3ccccc3C(c3ccc(N4CCOCC4)cc3)=NN2)cc1	50	15	nt	50*	nt
C[C@@H]1CN([C@@H](C)CO)C(=O)c2cc(NS(=O)(=O)c3cccs3)ccc2O[C@H]1CN(C)Cc1ccc(-c2ccccc2)cc1	nt	nt	nt	13	nt
CCCCOc1ccc(C(=O)Nc2cc(C)c(OCC(=O)N3CCOCC3)c(C)c2)cc1	4	3	10	38	8
Cc1nn(C)cc1NC(=O)C[C@@H]1CC[C@H]2[C@@H](COc3ccc(NC(=O)C4CCOCC4)cc3C(=O)N2C)O1	nt	nt	nt	4	nt
O=C(Nc1ccc(C(=O)Oc2ccccc2)c(O)c1)c1ccco1	38	25	79	57*	nt
COc1cc(C(=O)O/N=C(\N)c2ccccn2)cc(OC)c1OC	19	13	nt	16	11
Cc1cc(C)cc(NC(=O)c2ccc(CSc3nnc(C)s3)cc2)c1	69*	38	25	39	-1
CC(=O)Nc1nc(-c2ccc3ccccc3c2)cs1	87*	43	94*	31	48*
O=C(C[C@@H]1C=C[C@@H](NC(=O)CN2CCOCC2)[C@@H](CO)O1)NCc1cccc(F)c1	nt	nt	nt	-2	nt
C=CCN(C(=O)C1CC(=O)N(C2CCCC2)C1)c1nc(-c2ccc(S(C)(=O)=O)cc2)cs1 (stereo unspecified)	nt	nt	46	54*	15
SMILES	HSF-1 act	HSF1 inh	MITF TRPM1 HTS	esBAF inh	Wnt bcat act
CC(C)NC(=S)N/N=C/c1sc(N2CCCCC2)nc1-c1cccs1	19	3	37	67*	nt
C[C@H]1CN([C@@H](C)CO)C(=O)c2cc(NC(=O)Nc3ccc(C(F)(F)F)cc3)ccc2O[C@H]1CN(C)Cc1ccc(-c2ccccc2)cc1	nt	nt	nt	-7	nt
CN(C[C@H]1N[C@H](CO)[C@H]1c1ccc(C2=CCCCC2)cc1)S(C)(=O)=O	nt	nt	nt	-4	nt
COc1ccc2oc(=O)c(C(=O)Nc3ccccc3C)cc2c1	33	30	nt	4	-1
CCOC(=O)c1c(NC(=O)c2ccccc2)sc2c(O)c(CN(CC)CC)ccc12	-75	-73*	nt	1	-9
OC(c1ccccc1)c1nc(-c2ccc(Cl)cc2)cs1 (stereo unspecified)	nt	nt	nt	31	0
Cc1nc2ccccc2cc1OCc1ccc(Cl)cc1	59*	37	nt	8	nt
C[C@@H]1CN([C@@H](C)CO)C(=O)c2cccc(NC(=O)Nc3ccccc3)c2O[C@@H]1CN(C)CC1CCCCC1	nt	nt	nt	-1	nt
N#C[C@H]1[C@@H](c2ccccc2)[C@H](CO)N1C(=O)Cc1ccccn1	nt	nt	nt	2	nt
O=C(Nc1ccc2c(c1)OCCO2)c1cnn(-c2ccccc2)n1	nt	nt	90*	31	25
Cc1noc(C)c1S(=O)(=O)Nc1ccc2c(c1)C(=O)N([C@@H](C)CO)C[C@H](C)[C@@H](CN(C)C(=O)C1CCCCC1)OCCCC[C@H](C)O2	nt	nt	nt	1	nt
Cc1nnsc1S(=O)c1ccc(Cl)cc1 (stereo unspecified)	5	3	-12	-3	-2
COc1ccc(-c2cc3nc(C)cc(C)n3n2)cc1	27	22	53	12	-5
O=C(CCS(=O)(=O)c1ccccc1Cl)NC1CCCCCC1	nt	nt	51	49*	21
COc1cccc(S(=O)(=O)N[C@@H]2CC[C@H](CCn3cc(-c4ccccn4)nn3)O[C@H]2CO)c1	nt	nt	nt	-3	nt
O=C(COC(=O)c1ccc(O)cc1O)c1ccc(Cl)cc1	61*	53	56	nt	-1
C[C@@H]1CN([C@@H](C)CO)C(=O)c2cc(NC(=O)Cc3ccccc3)ccc2O[C@H]1CN(C)C(=O)Nc1ccc2c(c1)OCO2	nt	nt	nt	-2	nt
O=S(=O)(c1ccc(NC(=S)NCc2cccnc2)cc1)N1CCCCC1	15	-5	nt	nt	47*
Cc1nc(-c2ccccn2)sc1C(=O)Nc1ccc(F)cc1F	70*	40	nt	58*	nt
N/C(=N\OC(=O)c1ccccc1Cl)c1ccc(Cl)cc1	7	2	45	nt	nt
C[C@@H]1CCCCO[C@@H](CN(C)C(=O)NC2CCCCC2)[C@@H](C)CN([C@H](C)CO)C(=O)c2cc(NC(=O)C3CCCCC3)ccc2O1	nt	nt	nt	-6	nt
COCc1c(C(=O)OCC(=O)N2c3ccccc3CC2C)oc2ccccc12 (stereo unspecified)	-18	-7	nt	-1	-2
CCc1cc(C(=O)NCC(C)(C)N2CCOCC2)sc1C	-76	-68*	8	0	-1
CC(C)NC(=O)N1[C@H](C#N)[C@H](c2ccc(C#CC3CCCC3)cc2)[C@H]1CO	nt	nt	nt	-3	nt
C/C(=N\NC(=O)c1cc2c(s1)CCC(C)C2)c1ccncc1 (stereo unspecified)	14	-7	33	9	20
COc1ccc(C)cc1NC(=O)CSc1nnc(-c2ccc(Br)cc2)o1	0	2	35	-3	-1
CO[C@@H]1CN(C)C(=O)c2ccc(NS(=O)(=O)c3ccccc3C)cc2OC[C@@H](C)N(S(=O)(=O)c2ccccc2)C[C@H]1C	nt	nt	nt	-2	nt
